VDR inh = blocks the human vitamin D receptor; P11473; VDR-SRC2-3 peptide fluorescence polarization, 2 h; Potency, µM, for inactives: max response, negative = inhibition, hits mostly inhibitors; 400,000 tested, 0.93% active; AID 504847
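Reagent solutions, kept cold and dark, are dispensed first; compounds are then pinned in at 23 nl, plates briefly spun, and incubated 2 h at ambient temperature. Inhibition of VDR–SRC2-3 peptide binding is read by fluorescence polarization.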
DT40 TDP1 no CPT = qHTS for Inhibitors of human tyrosyl-DNA phosphodiesterase 1 (TDP1): qHTS in cells in absence of CPT; DT40 Tdp1-/- hTDP1 cells, no CPT, ATP luminescence, 48 h; Potency, µM (titrated, usually from 46.2 µM), for the others: top-dose activity change, negative = growth inhibition, usual class: inhibitors; 420,000 tested, 15% active; further: nearly all actives have a fitted effect of over 55% in size
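Growth kinetics read by CellTiter-Glo luminescence after ≥48 hr at 37 °C. Cells: DT40 Tdp1-/- stably carrying human TDP1, 400 per well, compound exposure in the absence of CPT (DMSO vehicle).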
DT40 TDP1 CPT = DT40-hTDP1 cell growth loss with CPT | chicken DT40 Tdp1-/-;hTDP1 cells + 20 nM CPT, ATP luminescence, 48 h | Potency, µM (top dose mostly 46.2 µM), inactives show at the highest dose activity change, negative = growth inhibition, usual class: inhibitors | 420,000 tested, 12% active; further: nearly all actives have a fitted effect of over 55% in size
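Chicken DT40 Tdp1-/- cells stably complemented with human TDP1 were seeded at 400 cells/well in medium containing 20 nM camptothecin, exposed to pin-transferred compounds, and grown at 37 °C for at least 48 hr. Viability was read as ATP luminescence.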
GCN5L2 inh = blocks human GCN5L2 histone acetyltransferase | GCN5L2 HAT assay, ThioGlo1 CoA-SH fluorescence | Potency, µM (highest dose often 58.9 µM), without a hit: at the top dose activity change, negative = inhibition, hits mostly inhibitors | 390,000 tested, 0.21% active
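Compounds, pin-transferred from DMSO stocks, meet 20nM GCN5L2 for 15 min before the reaction begins with H3(1-25) peptide (75uM) and acetyl-CoA (70uM). Thiol-reactive ThioGlo1 reports CoA release over 20 min at room temperature.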
PLK1 PBD inh = blocks phosphopeptide binding to human PLK1 polo-box domain; P53350; Plk1 PBD binding of FITC phosphopeptide, fluorescence polarization; Potency, µM, without a hit: max response, negative = inhibition, hits mostly inhibitors; 360,000 tested, 2.8% active; AID 720504; further: series mostly up to about 57 µM; nearly all actives have a fitted effect of over 65% in size
TDP1 block = inhibitors of human tyrosyl-DNA phosphodiesterase TDP1. Potency, µM (titrated, usually from 130 µM), without a hit: at the highest dose activity change, negative = inhibition, actives largely listed as inhibitors. 350,000 tested, 0.28% active. Q9NUW8. recombinant TDP1, AlphaScreen DNA substrate cleavage; further: nearly all actives have a fitted effect of over 40% in size
Target sequence (Q9NUW8 whole entry, looked up): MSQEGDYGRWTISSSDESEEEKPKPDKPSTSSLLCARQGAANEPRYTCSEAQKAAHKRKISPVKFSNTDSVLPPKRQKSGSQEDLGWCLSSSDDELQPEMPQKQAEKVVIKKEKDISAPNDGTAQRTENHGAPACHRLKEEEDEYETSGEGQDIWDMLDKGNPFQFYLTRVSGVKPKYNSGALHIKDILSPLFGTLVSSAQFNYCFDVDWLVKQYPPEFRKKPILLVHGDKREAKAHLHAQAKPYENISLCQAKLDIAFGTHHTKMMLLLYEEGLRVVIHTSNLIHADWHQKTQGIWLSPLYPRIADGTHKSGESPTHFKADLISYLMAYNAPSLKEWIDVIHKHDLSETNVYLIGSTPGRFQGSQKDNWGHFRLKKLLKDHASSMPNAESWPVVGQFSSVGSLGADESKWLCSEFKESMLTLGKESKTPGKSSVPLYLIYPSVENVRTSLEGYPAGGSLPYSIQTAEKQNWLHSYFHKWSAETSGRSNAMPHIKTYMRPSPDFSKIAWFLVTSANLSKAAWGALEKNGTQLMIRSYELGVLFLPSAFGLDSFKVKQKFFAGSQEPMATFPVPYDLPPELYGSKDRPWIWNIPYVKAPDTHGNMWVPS
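Enzyme-compound mixtures sat 15 min at room temperature, followed by a 5 min reaction with 15 nM final substrate and 10 min with AlphaScreen beads. Recombinant human Tdp1 was used at 1 nM final.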
Starred values were filed as active, the others as inactive; ? = inconclusive; nt = not tested or not shown; [ ] = dose if it differs, or a comment. An excerpt weighted towards active compounds, which were near 18% of everything screened. The call rests on the fitted dose curve; in most records, active means well fitted curve in the direction sought with a large enough effect; inconclusive means small, poorly fitted or top-dose-only effect, or another doubt; inactive means no such curve, though single readings can be large; an effect the other way counts as inactive or inconclusive. On the % scale 0 is the no-effect control and ±100 the full control effect; potency means the concentration at half of the fitted maximal effect.

SMILES | VDR inh | DT40 TDP1 no CPT | DT40 TDP1 CPT | GCN5L2 inh | PLK1 PBD inh | TDP1 block
CC(C)C[C@H]1CNC(=S)N1C[C@H]1CCCN1C[C@H](CC(C)C)N1C[C@H](CC(C)C)N(CCc2ccccc2)C1=S | nt | 26µM* | ? | nt | -4% | nt
COc1ccc(Cl)cc1N(C)C(=O)CCc1nc(-c2ccc(C)cc2)no1 | 20% | 23µM* | 18µM* | -9% | 0% | 2%
COc1ccc(S(=O)(=O)Cc2ccc(C(=O)NC3CCCCCC3)o2)cc1 | 3% | ? | 15µM* | -17% | -4% | 2%
Cc1cccc(-n2c(SCC(=O)Nc3ccccc3Cl)nc3n[nH]c(C)c3c2=N)c1 | 1% | 21µM* | 15µM* | -13% | nt | 6%
O=C(C1CCCCC1)N(CCN1CCN(c2ccccc2CO)CC1)c1ccccn1 | 5% | 10µM* | ? | 1% | nt | 4%
CCCCc1nc(Cl)c(C#N)c2c1CSC(C)(C)C2 | 6% | -20% | -17% | -3% | -2% | -2%
COc1cc(C)c(CN2CCC3(CCC(CNC(=O)c4ccnn4C)O3)CC2)cc1C (stereo unspecified) | nt | -28% | 16µM* | nt | nt | nt
COc1ccc(CC(=O)Nc2ccc3nc(Nc4ccc(OC)cc4)cc(C)c3c2)cc1 | 14% | 23µM* | ? | -12% | nt | 11%
CC(C)C[C@@H](C(=O)N[C@@H](Cc1c[nH]c2ccccc12)C(N)=O)N1C[C@]2(CCCN2C(=O)[C@H](Cc2ccccc2)NC(=O)[C@H](Cc2ccccc2)NC(=O)[C@H](CCC(N)=O)NC(=O)[C@H](CCC(N)=O)NC(=O)[C@@H]2CCCN2C(=O)[C@H](CCCCN)NC(=O)[C@@H]2CCCN2C(=O)[C@@H](N)CCCNC(=N)N)CC1=O | 0% | nt | nt | -2% | nt | 8%
CCOC(=O)c1c(C)oc2nc(C)nc(Nc3cccc(OC)c3)c12 | 27% | -25% | -27% | 19% | nt | 3%
O=C1CCN(Cl)C(=O)N1Cl | nt | -7% | -4% | nt | -8% | nt
O=C(Cc1cccs1)N[C@@H]1C(=O)N2C(C(=O)[O-])=C(C[n+]3ccccc3)CS[C@H]12 | nt | -14% | -3% | nt | nt | nt
Cc1cc(C)cc(NC(=O)CSc2nnc(-c3ccccc3C)o2)c1 | 4% | 10% | 2% | 0% | 3% | 6%
Cc1cc(C)cc(NC(=S)/C(=C(\[O-])c2ccc(Cl)s2)[n+]2cccc(C)c2)c1 | -20% | 21µM* | 18µM* | -12% | ? | 1%
CCOc1ccc(NC(=O)CN2CCN(CC(=O)Nc3ccccc3OC)CC2)cc1 | 2% | ? | ? | 1% | 6% | nt
Oc1c(C(c2ccccc2F)N2CCN(c3ccccc3F)CC2)sc2nc(-c3ccco3)nn12 (stereo unspecified) | -6% | -24% | -24% | -1% | nt | 5%
Cc1cc(-n2cnnn2)cc(C)c1S(=O)(=O)NCCOc1ccccc1 | 9% | -9% | 0% | -14% | -1% | 2%
CC1c2ccsc2CCN1S(=O)(=O)c1cccs1 (stereo unspecified) | -8% | -21% | -5% | -2% | 2% | 7%
CC(NC(=O)c1ccccc1F)C12CC3CC(CC(C3)C1)C2 (stereo unspecified) | -11% | ? | 21µM* | -4% | 0% | -10%
COc1cc(/C=C2\S/C(=N/S(=O)(=O)c3ccccc3)NC2=O)c([N+](=O)[O-])cc1OC | ? | 19% | -11% | -12% | ? | -8%
Cc1cc(NC(=O)c2cc(-c3ccc(F)cc3)on2)nn1Cc1ccc(Cl)cc1 | -22% | -20% | ? | 0% | nt | -5%
COc1ncc2nc(CCc3ccccc3)c(=O)n(Cc3cccs3)c2n1 | 1% | 21µM* | ? | -7% | nt | nt
CCC1=Nc2cc(C(=O)NCCN3CCOCC3)ccc2Sc2ccc(Br)cc21 | -11% | 1% | -25% | -1% | -8% | 8%
CCOC(=O)N1CCN(C(=O)/C=C/c2cccc([N+](=O)[O-])c2)CC1 | 0% | -23% | ? | -7% | 30µM* | 3%
O=C(CSCc1ccc(Cl)cc1)NCc1ccccn1 | -14% | -18% | -4% | -1% | -28% | 6%
SMILES | VDR inh | DT40 TDP1 no CPT | DT40 TDP1 CPT | GCN5L2 inh | PLK1 PBD inh | TDP1 block
CCc1ccc(NC(=O)Cn2c(=O)n(CCC(=O)N3CCc4ccccc4C3)c(=O)c3ccccc32)cc1 | 5% | 1% | -8% | 17% | nt | 3%
CCn1c(=O)cc(OCC(=O)N2CCN(c3cccc(Cl)c3)CC2)c2ccccc21 | -19% | 15µM* | 23µM* | -5% | nt | 5%
CCOC(=O)c1c(C)[nH]c(C(=O)OCC(=O)NCc2ccc(F)cc2)c1C | -18% | ? | -19% | -2% | -5% | -1%
CCOC(=O)C1CCN(C(=O)COC(=O)CNC(=O)c2ccc(OC)cc2)CC1 | -11% | -9% | 4% | -4% | -9% | -3%
CCOC(=O)Cc1csc(NC(=O)/C=C/c2ccco2)n1 | -19% | -11% | -11% | 4% | -28% | -4%
CC(=O)Nc1ccc(N2C(C(C)=O)=NN(c3ccc(Cl)cc3)C2c2sccc2C)cc1 (stereo unspecified) | 15% | 23µM* | 23µM* | -13% | -4% | 5%[56.1 µM]
Cc1onc(-c2ccccc2)c1C(=O)OCC(=O)Nc1cc(S(=O)(=O)N2CCOCC2)ccc1Cl | -1% | 23µM* | 23µM* | -17% | 10% | 2%
CC(C)C[C@@H](COCc1ccc(C(F)(F)F)cc1)N1CCN(C(=O)c2ccc(C(F)(F)F)cc2)CCC1=O | nt | ? | ? | nt | 0% | nt
O=C(C[n+]1cc(-c2ccc(Cl)c(Cl)c2)n2c1CCC2)N1c2ccccc2Sc2ccccc21 | -3% | 23µM* | 16µM* | 16% | 1% | 0%
O=S(=O)(NCC1(N2CCOCC2)CCCCC1)c1ccc(Cl)cc1C(F)(F)F | -8% | ? | ? | -19% | 0% | 0%
Cc1ccc(-c2nc(CSc3nc4ccccc4c(=O)n3CCO)cs2)cc1 | -12% | 16µM* | ? | -10% | -14% | 6%
Cc1cc(C)n(CCCNC(=O)c2ccc(C)c(S(=O)(=O)N3CCOCC3)c2)n1 | -27% | -6% | 0% | -3% | -4% | nt
O=C(C1=C[C@H](c2coc3ccccc3c2=O)C[C@H](OCc2ccc(CO)cc2)O1)N1CCN(Cc2ccc3c(c2)OCO3)CC1 | -22% | 7.3µM* | 7.3µM* | 1% | -23% | 4%
COc1ccc(C(C)=NNC(=O)c2cccc(S(=O)(=O)N3CCCC3)c2)cc1 | -4% | -27% | -29% | -9% | -1% | 2%
Cn1ccc2c(OCC(=O)NCc3ccccc3Cl)cccc2c1=O | 6% | 18µM* | ? | -14% | nt | 5%
